# Wnt act = Wnt/beta-catenin pathway activators, primary screen, cell-based, plate reader, single point | activation, % at 9.35 µM | Wnt/beta-catenin reporter cell assay, activator | actives 1.2% (n = 300,000); in the data active = activation above about 30%, passing the limit was not always enough; inconclusive = no clear call, values can overlap the other calls;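 note: 0% = neutral control wells and 100% = positive control wells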
# miR122 inh = miR-122 Renilla sensor signal increase in Huh7, primary screen, miR-122 inhibitor project, cell-based, single point, plate reader; activation (reporter increase), % at 12.5 µM; actives 0.3% (n = 340,000); Huh7 miR-122 Renilla luciferase sensor, 48 h; neutral wells = 0, positive control = 100; AID 602342, 2012;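 active = mean replicate activation score at least 90 and every replicate individually at or above 90; inconclusive = only one of the two criteria met; inactive = neither criterion met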;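 note: higher luciferase means less miR-122 activity so hits act as miR-122 inhibitors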
# Env fusion inh = inhibitors of HIV-1 Env-driven cell-cell fusion, primary screen, HeLa-JRFL effector, CEM21 target cells, luciferase; actives 1.1% (n = 360,000); inhibition, % at 12.3 µM;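 active = mean replicate inhibition score of at least 50 and every replicate individually at or above 50; inconclusive = only one of the two criteria met; inactive = mean below 50 and not all replicates reaching 50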;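 note: 0% = plate neutral controls and 100% = maraviroc near 300 nM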
# MITF act = activators of MITF-driven TRPM1 promoter reporter, primary screen, cell-based, SK-MEL-5, luciferase, single point; SK-MEL-5 TRPM1-promoter luciferase, 24 h; % of positive control, neutral wells = 0; activation, % at 12.5 µM; actives 0.75% (n = 300,000); AID 588334, 2011;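 active = mean activation of at least 80% with every replicate also reaching 80%; inconclusive = mean reaches 80% but some replicate falls short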;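 note: 0% = neutral control wells and 100% = parthenolide positive control wells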
# esBAF inh = Bmi1 luciferase reporter increase in mESCs, primary screen, esBAF inhibitor project, mouse ES cells, Bmi1 luciferase knock-in, single point; reporter increase, % at 12.5 µM; actives 2% (n = 350,000); 24 h; 100% = twice the neutral-well signal; AID 602393, 2012; in the data active = activation above about 40%; inconclusive = no clear call, values can overlap the other calls;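 note: 0% = median of the plate's neutral control wells and 100% = double that signal; a rise in the Bmi1 reporter signal indicates esBAF inhibition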
# * = called active by the depositor; ? = inconclusive; / = no result given; ! = a repeat was not active; [ ] = remark or other dose. This is a sample that favours compounds with a hit; in the whole collection about 3.4% have one here.
SMILES,Wnt act,miR122 inh,Env fusion inh,MITF act,esBAF inh
Cc1cc(C(F)(F)Cl)n2ncc(-c3ccccn3)c2n1,-1.1,2.2,-15.2,-12.2,60.6*
CCCNC(=O)Nc1ccc2c(c1)C(=O)N(C)C[C@H](OC)[C@@H](C)CN(C(=O)C1CCOCC1)[C@@H](C)CO2,/,/,/,/,-2.6
COc1ccccc1CN(Cc1nc2ccccc2c(=O)[nH]1)S(=O)(=O)c1ccc2ccccc2c1,-2.7,/,98.4*,-42.5,/
O=C(NCC[C@@H]1CC[C@@H](NS(=O)(=O)c2cccc(F)c2)[C@@H](CO)O1)C1CCCCC1,/,/,-12.0[16.7 µM],/,6.3
OCc1ccccc1OCCCOc1cccc2cccnc12,8.6,-1.7,-26.1,53.3,43.5*
C[C@@H]1CN([C@@H](C)CO)C(=O)c2c(c3ccccc3n2C)-c2ccccc2CO[C@H]1CN(C)Cc1cccc(C(F)(F)F)c1,/,/,57.4*[16.7 µM],/,/
O=C(Nc1cc(-c2ccccc2)[nH]n1)c1ccccc1,43.3*,1.3,-92.7,/,/
CC(C)NC(=O)Nc1cccc2c1O[C@@H](CN(C)S(=O)(=O)c1ccccc1)[C@@H](C)CN([C@@H](C)CO)C2=O,/,0.5[16.7 µM],/,/,3.1
CCCc1cc(C(=O)Nc2nccs2)cs1,/,-4.1,-99.9,95.0*,19.2
c1ccc(OCCNc2ccn3nc(-c4cccs4)cc3n2)cc1,-2.0,0.3,-40.2,/,64.0*
Cc1cnc(C(=O)Nc2ccc(N3CCOCC3)cc2)cn1,/,-3.8,-10.8,54.5,30.3
O=C(NC(=S)Nc1ccccn1)c1ccc(-c2ccccc2)cc1,-0.9,-4.2,-300.4,116.5*,/
Cc1ccc(C)c(N2CCN(CC(=O)Nc3ccc([N+](=O)[O-])cc3C(=O)Nc3ccccc3F)CC2)c1,/,6.9,/,-16.2,/
C[C@@H]1CN([C@@H](C)CO)C(=O)c2cc(NC(=O)NC3CCCCC3)ccc2O[C@@H](C)CCCCO[C@@H]1CN(C)C(=O)Cc1ccccc1,/,-2.2[16.7 µM],62.0*[16.7 µM],/,4.9
Nc1nc2ccc(C(=O)Nc3ccc(N4CCOCC4)cc3)cc2s1,9.5,1.7,-23.9,5.6,51.4*
CCN1C(=O)N[C@H]2C[C@H](C(=O)N3CCCC3)[C@H](C)[C@H](c3ccccc3)C[C@H]21,-2.1,/,-11.6,/,/
COc1ccc(NS(=O)(=O)c2cc(NC(=O)C3CC3)ccc2N2CCOCC2)cc1,-2.1,87.1,0.5,7.9,-5.6
CC=Cc1ccc2n(c1=O)C[C@@H]1[C@@H](CO)[C@H](C(=O)NCC3CC3)[C@H]2N1CC1CCOCC1 (mixture of isomers),/,3.3[16.7 µM],/,/,-1.0
Cn1cc(Cl)c(/C(N)=N/OC(=O)c2ccccc2C(F)(F)F)n1,20.4,-2.4,-32.3,76.0,50.8*
COc1ccccc1NS(=O)(=O)c1cc(NC(=O)Nc2ccc(Cl)cc2Cl)ccc1N1CCCCC1,-10.0,?,25.1,-9.1,/
CN1c2ccc(Br)cc2[C@@H]2[C@@H](CCN2C(=O)Nc2cccc(F)c2)[C@@H]1CO,/,-3.0[16.7 µM],/,/,-0.5
CCCN(C)C[C@H]1Oc2cc(-c3cccc(OC)c3)ccc2S(=O)(=O)N([C@H](C)CO)C[C@H]1C,/,7.4[16.7 µM],-20.5[16.7 µM],/,-0.7
COC(=O)c1ccccc1N/C=C/C(=O)c1ccc(Br)cc1,15.4,-5.6,/,55.0,34.8
Cc1ccc(S(=O)(=O)Nc2ccc3c(c2)C(=O)N([C@H](C)CO)C[C@@H](C)[C@H](CN(C)C(=O)c2ccccc2)OCCCC[C@@H](C)O3)cc1,/,-7.2[16.7 µM],-8.7[16.7 µM],/,8.6
CCC1CCCCN1C(=O)c1cc(-c2ccc(Cl)c(Cl)c2)on1 (configuration not stated),/,-3.3,-80.2,42.4,24.4
SMILES,Wnt act,miR122 inh,Env fusion inh,MITF act,esBAF inh
CN(C)c1ccc(C(=O)/C=C/c2cccnc2)cc1,-0.9,-10.4,-18.4,2.1,63.0*
O=[N+]([O-])c1cccnc1NCCNc1ncc(C(F)(F)F)cc1Cl,/,-3.8,/,101.3*,47.8*
CCCCSC(=O)Nc1ccccc1,4.9,-1.5,-4.6,8.9,50.1*
COc1ccc2nc(N3CCCC3)c(C#N)cc2c1,?,-2.4,-104.7,63.4,21.1
C[C@@H]1CN([C@H](C)CO)C(=O)c2c(c3ccccc3n2C)-c2ccccc2CO[C@H]1CN(C)C(=O)C1CC1,/,/,0.8[16.7 µM],/,-7.0
Cc1ccc(OCc2nc3ccccc3[nH]2)cc1,18.3,0.1,-78.1,24.9,18.9
O=C(NCCc1ccccc1)[C@H]1[C@H](CO)[C@H]2Cn3c(cccc3=O)[C@@H]1N2C(=O)C1CCC1,/,11.2[16.7 µM],/,/,6.5
CCCCN(C)C(=O)c1oc2ccc(S(=O)(=O)N3CCCCCC3)cc2c1C,-12.8,-2.0,60.7*,-13.5,15.3
C[C@@H]1CCCCO[C@H](CN(C)C(=O)Cc2ccccc2)[C@H](C)CN([C@@H](C)CO)C(=O)c2cc(NC(=O)Nc3ccc(C(F)(F)F)cc3)ccc2O1,/,-13.8[16.7 µM],21.7[16.7 µM],/,-0.9
COc1ccc(/C=C/C(=O)Nc2ccccc2C)cc1S(=O)(=O)N1CCOCC1,-1.5,-0.9,13.1,18.8,46.7*
CN(Cc1cnn(-c2ccccc2)c1)C(=O)c1cccc(S(=O)(=O)N(C)c2ccccc2)c1,-1.4,37.6,13.3,/,6.8
C[C@@H]1CCCCO[C@@H](CN(C)C(=O)c2ccncc2)[C@@H](C)CN([C@H](C)CO)C(=O)c2cc(NS(=O)(=O)c3cn(C)cn3)ccc2O1,/,5.0[16.7 µM],-9.9[16.7 µM],/,-2.0
CCc1ccc(/C=N/NC(=O)c2c[nH]c3ccccc23)s1,?,9.1,-140.9,89.3*,38.0
Nc1nonc1C(=O)N1CCCC1,/,247.0*,0.9,-2.3,4.8
O=S(=O)(c1cc(F)ccc1F)N1CCC2(CC1)OCCO2,-1.4,/,59.7*,-2.0,/
CCCOC1CCCN(C(=O)c2cc(COc3c(F)cccc3F)on2)C1 (configuration not stated),17.4,-3.3,-309.8,62.4,88.8*
Nc1ncccc1OCc1ccc(Cl)c(Cl)c1,46.9*,-7.0,-43.4,/,/
Cc1noc(C)c1S(=O)(=O)Nc1ccc2c(c1)C(=O)N([C@H](C)CO)C[C@@H](C)[C@@H](CN(C)C(=O)Nc1ccc(C(F)(F)F)cc1)OCCCC[C@@H](C)O2,/,-11.9[16.7 µM],-9.8[16.7 µM],/,-2.1
Cc1ccc(OCC(=O)Nc2ccccc2-c2ccccc2NC(=O)COc2ccc(C)cc2)cc1,/,/,91.1*,-14.9,/
NC(=O)c1ccccc1NC(=O)/C=C/c1ccccc1,73.7*,-7.4,-68.6,26.0,/
O=C(NC(=S)Nc1ccc([N+](=O)[O-])cc1O)C1CCCCC1,-1.5,0.9,-3.1,11.6,/
O=c1[nH]c2ccccc2nc1/C=C/c1ccc(O)cc1,10.2,-1.3,-52.9,60.7,51.1*
O=C(CCC(=O)Nc1ccccc1)N/N=C/c1ccco1,0.6,0.2,/,4.4,3.7
CCCNC(=O)N1[C@H](C#N)[C@@H](c2ccc(-c3cccc(OC)c3)cc2)[C@@H]1CO,/,/,-30.0[16.7 µM],/,1.6

# From PubChem
